About 83,000 compounds went through this panel and 20% of them were active in at least one assay; those are over-represented in the sample as a whole.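 Cells were grown in 96-well plates and exposed to the test compound at a single concentration for 48 hours; results are reported as percent growth, with values below 10 considered active.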 A number with no mark means an inactive call. The source made the active and inactive calls.
What follows are compounds tested on HOP-62 NSCLC (assay: NCI-60 one-dose screen, 48 h (100 = growth as untreated, 0 = no growth, -100 = all killed)). Conditions: 10 µM unless noted.
Work on `C=CC(=O)Nc1cccc(-c2nc(SC)nc(NCc3ccccc3)c2C#N)c1` yielded a growth of 73.9%. In the case of `COC(=O)c1ccc2oc(NC(=O)c3ccc(Nc4ccc([N+](=O)[O-])cc4C)c([N+](=O)[O-])c3)nc2c1`, the growth is reported as 107%. `COc1cc(/C=C/c2cc(/C=C/c3ccc(O)c(OC)c3)n(-c3c(Cl)cccc3Cl)c(=O)n2)ccc1O` showed a growth of 50.6%. `CSc1nc(Nc2cccc(NC(=O)CCl)c2)c(C#N)c(-c2cccc([N+](=O)[O-])c2)n1` showed a growth of 86.5%. `CC(C)(C)N1CCC1CN` (stereo unspecified) gave a growth of 108%. `Cc1ccc(NC(=O)/C=C/c2ccccc2)c(C(N)=O)c1` was tested, and the growth was 88.2%. For `COc1ccc(-n2nc(C)c3c(Nc4ccc(NC(=O)Nc5cccc(C(F)(F)F)c5)cc4)ncnc32)cc1`, the growth was -37.9% (active). In the case of `O=C1OCC2=C1C(c1ccncc1)c1cc3c(cc1N2CCO)OCO3` (stereo unspecified), the growth is reported as 93.5%. Work on `C#Cc1cccc(NC(=O)c2ccccc2NC(=O)C=C)c1` yielded a growth of 92.9% [8.25 µM]. For `CCOc1cc2ncc(C#N)c(Nc3ccc(F)c(Cl)c3)c2cc1NC(=O)CC1CCSS1` (stereo unspecified), the growth was -66% (active). `CN(Cc1cc(Cl)cc(Cl)c1O)Cc1cc(Cl)cc(Cl)c1O` showed a growth of 54.6%. Work on `CC(=O)O[C@H]1[C@@H]2OC(=O)C(CSc3ccccc3)[C@@H]2C[C@H]2O[C@]2(C)CC/C=C(\C)CCC[C@@H]1C` (stereo partly specified) yielded a growth of 101%. `COc1ccc(/C=N/C2=C(C#N)C(c3ccc(N(C)C)cc3)c3ccc4ccccc4c3O2)cc1` (stereo unspecified) was tested, and the growth was 57.4%. In the case of `C[n+]1ccccc1/C=C/c1ccc2cccc(O)c2n1`, the growth is reported as 91.1%. Work on `Cc1nn(-c2ccc(F)cc2)c2ncnc(Oc3ccc(NC(=O)Nc4ccc(Cl)c(C(F)(F)F)c4)cc3)c12` yielded a growth of 105%. In the case of `COc1ccc(C(=O)c2sc3nc(C)cc(C)c3c2N)cc1OC`, the growth is reported as 53.4%. `C=CC(=O)Nc1cccc(-c2nc(SC)nc(Nc3ccccc3OC)c2C#N)c1` gave a growth of 37.9%. `Nc1nc2ncc(CCNc3ccc(C(=O)O)cc3)nc2c(=O)[nH]1` showed a growth of 113%. `CCCSc1ccc2nc(NC(=O)OC)[nH]c2c1` showed a growth of 35.2%. `CCCc1cc(=O)n2c(C(=O)Nc3ccc(F)cc3)c(C(=O)Nc3ccc(F)cc3)sc2n1` was tested, and the growth was 27.8% [30 µM]. For `O=C(/C=C/c1ccccc1)c1ccc(O)c(CN2CCN(c3cc4c(cc3F)c(=O)c(C(=O)O)cn4C3CC3)CC2)c1`, the growth was 25.1%. Work on `CCOC(=O)c1sc2nc(-c3cccc(OC)c3)nc(N3CCOCC3)c2c1C` yielded a growth of 110%. In the case of `CCCCCCCCCCCCC[N+](C)(C)Cc1ccccc1`, the growth is reported as -73.1% (active). In the case of `CCCOc1ccc2nc(NC(=O)OC)[nH]c2c1`, the growth is reported as 33.6%. For `Nc1n[nH]c2ccc([C@@H]3Nc4ccc5cn[nH]c5c4[C@H]4C5CCC(C5)[C@@H]34)cc12` (stereo partly specified), the growth was 48.3%. `O=c1nc2oc3ccc4ccccc4c3cc-2s1` showed a growth of 23%. Compound `COC(=O)c1cccc(NC(=O)c2ccc(-c3cccc(N)c3)o2)c1` has a growth of 104%. With `CCOC(=O)c1c(C)oc2ncnc(N3CCN(C(=S)Nc4ccccc4)CC3)c12` the growth was 87.2%. With `CCCCN(CCCC)CCCn1c(-c2ccccc2)ccc1-c1ccccc1` the growth was 87.9%. Work on `CN1CCN(CCCOc2cccc3nc(Nc4ccc(Cl)c(F)c4)ccc23)CC1` yielded a growth of 61%. With `COc1cccc(/C=N/NC(=O)c2ccccc2Nc2ccnc(C(F)(F)F)c2)c1O` the growth was -6.28% (active). For `COc1cc2nc(N3CCCC3)nc(NCc3ccccc3)c2cc1OC`, the growth was 86.8%. Compound `COc1cc2c(cc1-c1c(C)noc1C)ncc1nc(-c3ccccn3)n([C@H](C)COC(F)F)c12` has a growth of 40.9%. Compound `COc1cccc(-c2nc3sccn3c2-c2ccnc(NCCCNS(=O)(=O)c3c(Cl)cccc3Cl)c2)c1` has a growth of 85.6%. `N#Cc1c(-c2ccc(Cl)cc2)nc(NN=Cc2ccco2)nc1N1CCOCC1` showed a growth of 66.4%. For `O=C(Nc1cccc2[nH]c(C(F)(F)F)nc12)c1ccc(-n2cnnn2)cc1`, the growth was 97.6%. `CC1CCNC(C)C1` (stereo unspecified) showed a growth of 104%. With `CCN(CC)c1ccc(-c2cc(-c3cc(OC)c(OC)c(OC)c3)nc(N3CCOCC3)c2C#N)cc1` the growth was -40.5% (active).

These compounds were tested on NCI-H460 lung in the same assay as above. Conditions: 10 µM unless noted.
With `C=CC(=O)Nc1cccc(-c2nc(SC)nc(NCc3ccccc3)c2C#N)c1` the growth was 84%. In the case of `COC(=O)c1ccc2oc(NC(=O)c3ccc(Nc4ccc([N+](=O)[O-])cc4C)c([N+](=O)[O-])c3)nc2c1`, the growth is reported as 101%. In the case of `COc1cc(/C=C/c2cc(/C=C/c3ccc(O)c(OC)c3)n(-c3c(Cl)cccc3Cl)c(=O)n2)ccc1O`, the growth is reported as 70.8%. `CSc1nc(Nc2cccc(NC(=O)CCl)c2)c(C#N)c(-c2cccc([N+](=O)[O-])c2)n1` showed a growth of 86.8%. With `CC(C)(C)N1CCC1CN` (stereo unspecified) the growth was 109%. With `Cc1ccc(NC(=O)/C=C/c2ccccc2)c(C(N)=O)c1` the growth was 10.5%. For `COc1ccc(-n2nc(C)c3c(Nc4ccc(NC(=O)Nc5cccc(C(F)(F)F)c5)cc4)ncnc32)cc1`, the growth was 1.6% (active). Compound `O=C1OCC2=C1C(c1ccncc1)c1cc3c(cc1N2CCO)OCO3` (stereo unspecified) has a growth of 101%. With `C#Cc1cccc(NC(=O)c2ccccc2NC(=O)C=C)c1` the growth was 103% [8.25 µM]. `CCOc1cc2ncc(C#N)c(Nc3ccc(F)c(Cl)c3)c2cc1NC(=O)CC1CCSS1` (stereo unspecified) was tested, and the growth was -64.4% (active). Work on `CN(Cc1cc(Cl)cc(Cl)c1O)Cc1cc(Cl)cc(Cl)c1O` yielded a growth of 45.6%. For `CC(=O)O[C@H]1[C@@H]2OC(=O)C(CSc3ccccc3)[C@@H]2C[C@H]2O[C@]2(C)CC/C=C(\C)CCC[C@@H]1C` (stereo partly specified), the growth was 42.3%. With `COc1ccc(/C=N/C2=C(C#N)C(c3ccc(N(C)C)cc3)c3ccc4ccccc4c3O2)cc1` (stereo unspecified) the growth was 40.7%. `C[n+]1ccccc1/C=C/c1ccc2cccc(O)c2n1` gave a growth of 102%. `Cc1nn(-c2ccc(F)cc2)c2ncnc(Oc3ccc(NC(=O)Nc4ccc(Cl)c(C(F)(F)F)c4)cc3)c12` showed a growth of 101%. Compound `COc1ccc(C(=O)c2sc3nc(C)cc(C)c3c2N)cc1OC` has a growth of 67.6%. With `C=CC(=O)Nc1cccc(-c2nc(SC)nc(Nc3ccccc3OC)c2C#N)c1` the growth was 5.19% (active). `Nc1nc2ncc(CCNc3ccc(C(=O)O)cc3)nc2c(=O)[nH]1` was tested, and the growth was 114%. `CCCSc1ccc2nc(NC(=O)OC)[nH]c2c1` was tested, and the growth was 6.79% (active). With `CCCc1cc(=O)n2c(C(=O)Nc3ccc(F)cc3)c(C(=O)Nc3ccc(F)cc3)sc2n1` the growth was 52% [30 µM]. Compound `O=C(/C=C/c1ccccc1)c1ccc(O)c(CN2CCN(c3cc4c(cc3F)c(=O)c(C(=O)O)cn4C3CC3)CC2)c1` has a growth of 34.7%. Work on `CCOC(=O)c1sc2nc(-c3cccc(OC)c3)nc(N3CCOCC3)c2c1C` yielded a growth of 101%. With `CCCCCCCCCCCCC[N+](C)(C)Cc1ccccc1` the growth was 0.965% (active). In the case of `CCCOc1ccc2nc(NC(=O)OC)[nH]c2c1`, the growth is reported as 3.52% (active). In the case of `Nc1n[nH]c2ccc([C@@H]3Nc4ccc5cn[nH]c5c4[C@H]4C5CCC(C5)[C@@H]34)cc12` (stereo partly specified), the growth is reported as 1.13% (active). `O=c1nc2oc3ccc4ccccc4c3cc-2s1` gave a growth of 11.1%. For `COC(=O)c1cccc(NC(=O)c2ccc(-c3cccc(N)c3)o2)c1`, the growth was 102%. `CCOC(=O)c1c(C)oc2ncnc(N3CCN(C(=S)Nc4ccccc4)CC3)c12` was tested, and the growth was 103%. Compound `CCCCN(CCCC)CCCn1c(-c2ccccc2)ccc1-c1ccccc1` has a growth of 67.7%. Work on `CN1CCN(CCCOc2cccc3nc(Nc4ccc(Cl)c(F)c4)ccc23)CC1` yielded a growth of 13.2%. `COc1cccc(/C=N/NC(=O)c2ccccc2Nc2ccnc(C(F)(F)F)c2)c1O` was tested, and the growth was -6.96% (active). In the case of `COc1cc2nc(N3CCCC3)nc(NCc3ccccc3)c2cc1OC`, the growth is reported as 79.2%. Work on `COc1cc2c(cc1-c1c(C)noc1C)ncc1nc(-c3ccccn3)n([C@H](C)COC(F)F)c12` yielded a growth of 57.7%. `COc1cccc(-c2nc3sccn3c2-c2ccnc(NCCCNS(=O)(=O)c3c(Cl)cccc3Cl)c2)c1` gave a growth of 67.4%. For `N#Cc1c(-c2ccc(Cl)cc2)nc(NN=Cc2ccco2)nc1N1CCOCC1`, the growth was 68.2%. For `O=C(Nc1cccc2[nH]c(C(F)(F)F)nc12)c1ccc(-n2cnnn2)cc1`, the growth was 81.9%. Work on `CC1CCNC(C)C1` (stereo unspecified) yielded a growth of 105%. `CCN(CC)c1ccc(-c2cc(-c3cc(OC)c(OC)c(OC)c3)nc(N3CCOCC3)c2C#N)cc1` was tested, and the growth was -1.44% (active).

Reference: PubChem BioAssay (NCI)
